These are literature values, as cited in PubChem BioAssay AID977611.

The data set in a line: PubChem AID 977611. Conditions: PDB protein-ligand complexes, literature Kd.

The structures appear in SMILES notation. The campaign covered roughly 3,900 compounds. About 3,900 (100%) were called active. The limit is not given here; nearly all actives have Kd up to about 4200 µM. The set was probably picked from earlier hits. This is one part of the list. Non-standard residues stand in square brackets, D forms with d. Square brackets hold non-standard residues; d marks the D form. Residues, ends and D or L forms follow the SMILES beside them. Peptide text beside a SMILES is read from it. *: point of attachment. Lys(Me3) = C[N+](C)(C)CCCC[C@H](N)C(=O)O; Orn(CH(NH2)2) = NC(N)NCCC[C@H](N)C(=O)O; For = O=C*

As for `Cc1ccc(-c2cc3c(NC[P+](O)(O)O)ncnc3s2)cc1`, the Kd (protein: Farnesyl pyrophosphate synthase, human FPPS, PDB entry 4lph) is 9.2 µM (active).

Regarding `Cc1ccc(-c2cc3c(NC([P+](O)(O)O)[P+](O)(O)O)ncnc3s2)cc1`, under “protein: Farnesyl pyrophosphate synthase, human FPPS, PDB entry 4lpg”, the dissociation constant (Kd) was 55.6 µM (active).

On to `N#Cc1c(Oc2ccc(F)c(NC(=O)Cc3cccc(C(F)(F)F)c3)c2)ccc2nc(NC(=O)C3CC3)sc12`, for which the Kd (protein: Serine/threonine-protein kinase B-raf, PDB entry 4ksp) is 0.0016 µM (active).

`O=C(c1ccccc1Cn1cncn1)N(O)CC[C@@H](c1ccc(Cl)c(Cl)c1)[P+](O)(O)O`: where the note is “protein: 1-DEOXY-D-XYLULOSE 5-PHOSPHATE REDUCTOISOMERASE, PDB entry 3zi0”, the Kd is 0.04 µM (active).

Take `O=C(c1ccccc1Nc1cccc(C(F)(F)F)c1)N(O)CC[C@@H](c1ccc(Cl)c(Cl)c1)[P+](O)(O)O`: where the note is “protein: 1-DEOXY-D-XYLULOSE 5-PHOSPHATE REDUCTOISOMERASE, PDB entry 3zhz”, the Kd was 0.09 µM (active).

For the compound `O=C(c1ccccc1)N(O)CC[C@@H](c1ccc(Cl)c(Cl)c1)[P+](O)(O)O`, under “protein: 1-DEOXY-D-XYLULOSE 5-PHOSPHATE REDUCTOISOMERASE, PDB entry 3zhx”, the Kd is 0.21 µM (active).

Turning to `CC(C)C[C@H](NC(=O)[C@H](Cc1cnc[nH]1)NC(=O)[C@H](CO)NC(=O)[C@H](CO)NC(=O)[C@H](Cc1cnc[nH]1)NC(=O)[C@H](C)NC(=O)[C@@H](N)CCCN=C(N)N)C(=O)N[C@@H](CCCCN(C)C)C(=O)N[C@@H](CO)C(=O)N[C@@H](CCCCN)C(=O)N[C@@H](CCCCN)C(=O)NCC(=O)N[C@@H](CCC(N)=O)C(=O)N[C@@H](CO)C(=O)N[C@H](C(=O)O)[C@@H](C)O`, the Kd (protein: Tumor suppressor p53-binding protein 1, 53BP1 tandem Tudor domains, PDB entry 2mwo) was 20 µM (active).

As for `CSCC[C@H](NC(=O)[C@H](CC(C)C)NC(=O)[C@H](CCCCN(C)C)NC(=O)[C@H](CCCCN)NC(=O)[C@H](Cc1cnc[nH]1)NC(=O)[C@H](CCCN=C(N)N)NC(=O)[C@H](CO)NC(=O)[C@@H](NC(=O)[C@@H](N)CO)[C@@H](C)O)C(=O)N[C@@H](Cc1ccccc1)C(=O)N[C@@H](CCCCN)C(=O)N[C@H](C(=O)O)[C@@H](C)O`, the Kd (protein: Tumor suppressor p53-binding protein 1, 53BP1 tandem Tudor domains, PDB entry 2mwp) is 0.9 µM (active).

Turning to `CC(C)C[C@H](NC(=O)[C@H](CC(=O)O)NC(=O)CNC(=O)[C@H](CCCN=C(N)N)NC(=O)CNC(=O)[C@H](Cc1cnc[nH]1)NC=O)C(=O)NCC(=O)N[C@@H](CCCN=C(N)N)C(=O)N[C@@H](CC(C)C)C(=O)N[C@@H](CCCCN)C(=O)N[C@@H](CCCCN)C(N)=O` (For-HGRGDLGRLKK-NH2), the Kd (protein: Integrin alpha V beta 6, PDB entry 4um9) is 0.0085 µM (active).

In the case of `CC(C)C[C@H](NC(=O)[C@@H](NC(=O)[C@H](CCCC[N+](C)(C)C)NC(=O)[C@H](CCCNC(N)N)NC(=O)[C@H](Cc1cnc[nH]1)NC(=O)[C@@H](N)CCCNC(N)N)C(C)C)C(=O)N[C@H](C=O)CCCNC(N)N` (H-[Orn(CH(NH2)2)]H[Orn(CH(NH2)2)][Lys(Me3)]VL[Orn(CH(NH2)2)]-aldehyde), the Kd (protein: Polycomb protein EED residues 77-441, PDB entry 3ij1) is 20 µM (active).

Turning to `CC(C)C[C@H](NC(=O)[C@@H](NC(=O)[C@H](CCCC[N+](C)(C)C)NC(=O)[C@H](CCCNC(N)N)NC(=O)[C@@H](N)Cc1cnc[nH]1)C(C)C)C(=O)N[C@@H](CCCNC(N)N)C(=O)O` (H-H[Orn(CH(NH2)2)][Lys(Me3)]VL[Orn(CH(NH2)2)]-OH), the dissociation constant (Kd) (protein: Polycomb protein EED, PDB entry 3jpx) was 235 µM (active).

Regarding `CC(C)C[C@H](NC(=O)[C@@H](NC(=O)[C@@H](CCCC[N+](C)(C)C)NC(=O)[C@H](CCCNC(N)N)NC(=O)[C@H](Cc1cnc[nH]1)NC(=O)[C@@H](N)CCCNC(N)N)C(C)C)C(=O)N[C@@H](CCCNC(N)N)C(=O)O`, the Kd (protein: JMJD2A-tudor, PDB entry 2qqs) was 0.4 µM (active).

Turning to `CN(C)c1ccc(C(c2ccc(O)cc2)c2ccc(N(C)C)cc2)cc1`, under “protein: Immunoglobulin lambda variable domain L5(L89S), PDB entry 4k3h”, the Kd is 0.14 µM (active).

For the compound `CN(C)c1ccc(C(c2ccc(N(C)C)cc2)c2ccc(N(C)C)cc2)cc1`, under “protein: Putative regulatory protein, PDB entry 3vw1”, the Kd is 21.2 µM (active).

In the case of `Nc1ccc2[nH]c(=O)c3ccccc3c2c1`, the Kd (protein: Putative ADP-ribosyltransferase Certhrax, PDB entry 4fk7) is 5.8 µM (active).

As for `Nc1ncnc2c1ncn2[C@@H]1O[C@H](CO[P+](O)(O)O)[C@@H](O)[C@H]1O[C@H]1O[C@H](CO[P+](O)(O)O)[C@@H](O)[C@H]1O`, the Kd (protein: E3 ubiquitin-protein ligase RNF146 RNF146(RING-WWE), PDB entry 4qpl) was 0.039 µM (active).

For the compound `Nc1ncnc2c1ncn2[C@@H]1O[C@H](CO[P+](O)(O)O[P+](O)(O)N[P+](O)(O)O)[C@@H](O)[C@H]1O`, the Kd is 37 µM (active) (protein: INOSITOL-PENTAKISPHOSPHATE 2-KINASE, PDB entry 4axd); 8.3 µM (active) (protein: N-acetylhexosamine 1-phosphate kinase NahK, PDB entry 4ock); 8.3 µM (active) (protein: N-acetylhexosamine 1-phosphate kinase NahK, PDB entry 4ocv); 6.8 µM (active) (protein: Osmolarity sensor protein EnvZ, Histidine kinase, PDB entry 4kp4).

Consider `Nc1ncnc2c1ncn2[C@@H]1O[C@H](CO[P+](O)(O)OS(O)(O)O)[C@@H](O)[C@H]1O`, for which the dissociation constant Kd (protein: Adenylyl-sulfate kinase 1, chloroplastic, PDB entry 4fxp) is 80.4 µM (active).

As to `Nc1ncnc2c1ncn2[C@@H]1O[C@H](CO)[C@@H](O[P+](O)(O)OC[C@H]2O[C@@H](n3ccc(=O)[nH]c3=O)[C@H](O)[C@@H]2O)[C@H]1O`, under “protein: Poly(A) RNA polymerase protein cid1, PDB entry 4nku”, the Kd was 21.3 µM (active).

Regarding `Nc1ncnc2c1ncn2[C@@H]1O[C@H](CO[P+](O)(O)O[P+](O)(O)O[P+](O)(O)O)[C@@H](O)[C@H]1O`, the Kd by setting is: (protein: ADENYLATE CYCLASE TYPE 10, PDB entry 4usw) 2030 µM (active); (protein: Chaperone protein DnaK (N432M,Q433G,S434G mutation), PDB entry 4jn4) 1.38 µM (active); (protein: Hsp70 CHAPERONE DnaK (N432M,Q433G,S434G mutation), PDB entry 4jne) 1.38 µM (active); (protein: Nitrogen regulatory protein P-II hmGlnK2, PDB entry 4ozn) 4 µM (active); (protein: Protein hfq, PDB entry 3qo3) 0.125 µM (active); (protein: Walker B/D-loop D645N, D651A double mutant rat TAP1-NBD, PDB entry 4k8o) 170 µM (active).

In general, Kd refers to the constant that tells how readily two partners part at equilibrium.
